Data: PubChem BioAssay (Tox21)
Records with an inconclusive call do not appear. A number with no mark means an inactive call. Calls come from the whole dose curve; as a rule, active = well fitted inhibition curve with a large enough effect in the signal ratio in the repeat runs (not every such curve was filed as active); inconclusive = weak or mixed curves, or effect the other way; inactive = no such curve, though single readings can be large or run the other way; the % refers to the signal ratio. Where a SMILES comes first, the peptide text is derived from it.

Molecular target: Estrogen receptor beta (Homo sapiens) (UniProt Q92731)
Experiment: qHTS assay to identify small molecule antagonists of the estrogen receptor beta (ER-beta) signaling pathway (AID 1259378)
Conditions: ER-beta-UAS-bla HEK293T, beta-lactamase FRET ratio, 16 h; series mostly up to 92.4 µM; activity, negative = inhibition: at the top concentration
From the text: National Center for Advancing Translational Sciences [NCATS]
NIH Chemical Genomics Center [NCGC]
U.S. Environmental Protection Agency [EPA]
National Institutes of Environmental Health Sciences [NIEHS]
National Toxicology Program [NTP]
U.S. Food and Drug Administration [FDA]
Estrogen receptor (ER), a nuclear hormone receptor, plays an important role in development, metabolic homeostasis and reproduction. Two subtypes of ER, ER-alpha and ER-beta, have similar expression patterns with some uniqueness in both types. Endocrine disrupting chemicals (EDCs) and their interactions with steroid hormone receptors like ER causes disruption of normal endocrine function. To identify the compounds that inhibit ER signaling, an ER-beta-UAS-bla GripTite cell line (Life Technologies, Madison, WI, USA) containing a beta-lactamase reporter gene under the control of an UAS response element was used to screen Tox21 10K compound library.
Tox21 Assay Protocol Summary:
ER-beta-UAS-bla HEK293T cells were dispensed at 2,000 cells/4 uL of assay medium containing 2% charcoal stripped FBS per well into black wall/clear-bottom 1536-well plates using a Multidrop Combi (ThermoFisher Scientific, Waltham, MA) dispenser. After the assay plates were incubated at a 37C and 5% CO2 for 6 hr, 23 nL of compounds dissolved in DMSO, positive controls or DMSO only was transferred to the assay plate by a Pintool station (Kalypsys, San Diego, CA), followed by addition of 1 uL (1nM as final concentration) of 17-beta-estradiol (E2) in assay medium using a BioRAPTR FRD (Flying Reagent Dispenser, Aurora Discovery, San Diego, CA). The plates were incubated at 37C and 5% CO2 for 16 hr. Then 1 uL of LiveBLAzerTM B/G FRET substrate was added using a Flying Reagent Dispenser, the plates were incubated at room temperature for 2 hours, and fluorescence intensity was measured by an Envision plate reader (PerkinElmer, Shelton, CT).
% is set by controls: 0 for no effect and ±100 for the full control effect.

Chain of Estrogen receptor beta (Homo sapiens) (Q92731 whole entry, looked up): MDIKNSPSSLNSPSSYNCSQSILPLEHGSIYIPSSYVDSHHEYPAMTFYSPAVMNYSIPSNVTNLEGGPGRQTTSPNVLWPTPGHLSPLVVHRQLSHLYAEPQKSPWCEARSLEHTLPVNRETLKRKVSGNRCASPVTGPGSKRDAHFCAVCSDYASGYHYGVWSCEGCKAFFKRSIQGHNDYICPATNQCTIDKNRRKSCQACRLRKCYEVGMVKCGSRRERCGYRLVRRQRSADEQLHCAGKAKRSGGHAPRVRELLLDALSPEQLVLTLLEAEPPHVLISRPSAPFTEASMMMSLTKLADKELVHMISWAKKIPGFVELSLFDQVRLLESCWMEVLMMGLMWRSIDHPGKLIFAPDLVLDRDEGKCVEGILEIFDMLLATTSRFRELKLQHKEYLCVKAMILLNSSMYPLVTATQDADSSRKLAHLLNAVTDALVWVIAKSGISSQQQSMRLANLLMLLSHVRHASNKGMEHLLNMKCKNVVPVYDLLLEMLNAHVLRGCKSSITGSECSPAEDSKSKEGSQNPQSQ

| SMILES | activity, negative = inhibition |
| --- | --- |
| C[C@H]1[C@@H](c2ccccc2)NC(=O)N1C | -1.43% |
| O=C(O)CNC(=O)CNC(=O)CNC(=O)CSC(=O)c1ccccc1 | 9.27% [at 42.5 µM] |
| CN(C)C(C)(C)CO | -3.35% |
| C=C(C)[C@@H]1CC=C(C)C(=O)C1 | 11.9% |
| CCC(C)C(C)=O (stereo not given) | 4.86% |
| CC(=O)N[C@@H](CO)C(=O)N[C@@H](CC(=O)O)C(=O)N[C@@H](CCCCN)C(=O)N1CCC[C@H]1C(=O)O (Ac-SDKP-OH) | -7.29% [at 42.5 µM] |
| CCCSSCCC | 2.55% |
| COc1cc(/C=C/C(N)=O)cc(OC)c1OC | 0.781% [at 42.5 µM] |
| COC(=O)c1cc(Cl)cc(Cl)c1 | 1.34% |
| CCOC(=O)CC1(C)OCC(C)O1 (stereo not given) | 12.9% |
| CC(C)=CCC/C(C)=C/COC=O | 0.346% |
| CC(C)[C@H]1CC[C@H](C)C[C@@H]1O | -0.873% |
| CC12CCC(C1)C(C)(C)C2O (stereo not given) | -12.3% |
| O=C1c2ccccc2C(=O)c2cc(Cl)ccc21 | 3.18% [at 8.39 µM] |
| N[C@@H](CSCCCO)C(=O)O | 0.481% [at 19 µM] |
| CC1(C)[C@H]2CC[C@](C)(C2)[C@H]1O | 10.6% |
| OCCN1CCOCC1 | 10% |
| COC(=O)/C=C\C(=O)O | 11.5% |
| O=C1CCCCO1 | 5.51% |
| C=CCOC(=O)CCCCCC | 16.2% |

| SMILES | activity, negative = inhibition |
| --- | --- |
| CNCCS(=O)(=O)O | 3.97% |
| CC(=O)O[C@@H]1CC2CCC1(C)C2(C)C (stereo not given in full) | 19.7% |
| Nc1nnnn1-c1ccccc1 | 18.8% [at 42.5 µM] |
| C/C(CC(C)C)=N\O | 16.7% |
| Cc1cccc(Cl)c1 | 22.3% |
| O/N=C/C=N/O | -1.17% |
| Cc1cc(-c2ccccc2)nnc1NCCN1CCOCC1 | -0.738% [at 42.5 µM] |
| CC1(C)O[C@H]2CC(=O)OC[C@]23[C@H]2CC[C@@]4(C)[C@H](c5ccoc5)OC(=O)[C@H]5O[C@]54[C@]2(C)C(=O)C[C@@H]13 | -4.33% [at 42.5 µM] |
| CC(S)C(C)S (stereo not given) | 16.5% |
| CCOc1cccc(N)c1 | -9.92% |
| CC(C)C1OCCN1CCOC(=O)NCCCCCCNC(=O)OCCN1CCOC1C(C)C (stereo not given) | 18.3% |
| O=C(CCCl)NCCc1ccccc1 | 4% [at 42.5 µM] |
| CN(C)CCOC(=O)C(c1ccccc1)C1(O)CCCC1 (stereo not given) | -3.81% [at 42.5 µM] |
| C#CCN[C@@H]1CCc2ccccc21 | 0.638% [at 42.5 µM] |
| CSc1cnccn1 | 4.7% |
| CN1CCOC(c2ccccc2)c2ccccc2C1 (stereo not given) | -7.81% [at 42.5 µM] |
| COC(=O)CCCCC(CCSS/C(CCO)=C(\C)N(C=O)Cc1cnc(C)nc1N)SC(C)=O (stereo not given) | 9.55% [at 42.5 µM] |
| COS(=O)(=O)O | 6.39% |
| NCC1(Cc2noc(=O)[nH]2)CCCCC1 | 0.377% |
| CC1(C)CC(OC(=O)CCCCCCCCC(=O)OC2CC(C)(C)NC(C)(C)C2)CC(C)(C)N1 | -12.7% [at 19 µM] |
